This is an account of results in the supplement of paper PMC12024424.

The subject of experiment [1] is Staphylococcus aureus Sa2 (MRSA, cystic fibrosis isolate). Nature of the experiment: growth reduction vs untreated control (OD550); higher = stronger antibacterial activity. The conditions noted are these: 0.1 mM; 24 h. The method, then: (§1)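 Single-dose screen of the MedChem Express Drug Repurposing Library (0.1 mM, 1% DMSO) against planktonic MRSA S. aureus Sa2 (CF isolate) in TSB in 96-well plates, 37 °C aerobic, 24 h. Assays were run in triplicate and repeated twice.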

The test system is the same in experiment [2]. Nature of the experiment: growth reduction vs untreated control (viable cell count); higher = stronger antibacterial activity; extreme values may be limits of the assay. To be noted: 0.1 mM; 24 h. How it is done: as §1

Consider `CN1CCCN=C1/C=C/c1cccs1` [Pyrantel (pamoate)], for which the growth reduction was 91.6% in experiment [1] and 96% in experiment [2].

As for `Clc1ccccc1C(c1ccccc1)(c1ccccc1)n1ccnc1` [Clotrimazole], the growth reduction in experiment [1] and in experiment [2] was 100% in each case.

As for `CN1C(=O)[C@@H](NC(=O)c2n[nH]c(Cc3ccccc3)n2)COc2ccccc21`, the growth reduction in experiment [1] was 90.3%; in experiment [2], 90%.

Consider `NC(=O)c1cccc2cn(-c3ccc([C@@H]4CCCNC4)cc3)nc12` [Niraparib (tosylate)], for which the growth reduction stood at 99.5% in experiment [1] and 99% in experiment [2].

Take `NC(=O)[C@@H]1CC[C@@H]2CN1C(=O)N2OS(=O)(=O)O` [Avibactam (sodium)]: the growth reduction in experiment [1] was 96.6%; in experiment [2] it was 97%.

On to `CC(C)(C)NCC(O)COc1ccccc1C1CCCC1` (single isomer, unassigned; (+)) [(+)-Penbutolol], for which the growth reduction in experiment [1] was determined as 91%; in experiment [2], 94%.

In the case of `CCN(CC)CCNC(=O)c1c(C)[nH]c(/C=C2\C(=O)Nc3ccc(-c4csc(-c5ccccc5)n4)cc32)c1C` [Amcasertib], the growth reduction in experiment [1] and in experiment [2] was 100% throughout.

In the case of `Cc1ccc(C(=O)Nc2ccc(CN3CCN(C)CC3)c(C(F)(F)F)c2)cc1C#Cc1cnc2cccnn12` [Ponatinib], the growth reduction in experiment [1] was 100%; in experiment [2], 95%.

As for `Cc1c(C)c2c(c(C)c1O)CCC(C)(COc1ccc(CC3SC(=O)NC3=O)cc1)O2` (configuration not stated) [Troglitazone], the growth reduction was found to be 97.5% in experiment [1] and 100% in experiment [2].

On to `COCCNCCc1cccc(Nc2ncc3c(n2)-c2ccccc2[C@H](c2ccccc2F)C3)c1` [Derazantinib], for which the growth reduction in experiment [1] and in experiment [2] was 100% in each case.

For the molecule `Cc1nc2sccn2c(=O)c1CCN1CCC(=C(c2ccc(F)cc2)c2ccc(F)cc2)CC1` [Ritanserin], the growth reduction in experiment [1] was found to be 97.5%; in experiment [2] it was 100%.
